Drawing on PubChem BioAssay AID540333 (Southern Research Specialized Biocontainment Screening …, 2011), this text covers CPE inhibition for 56 molecules.

The campaign covered roughly 10,000 compounds. About 320 (3.2%) were called active. Many of the other results were omitted from the sample, so actives are more common in it than they were. Values without a mark were called inactive. No stated cut-off is given here; in the data, active means CPE inhibition mostly above about 9.1% (no sharp cut-off); inactive means mostly below about 7.2%.

A short description of this assay: antivirals protecting cells from dengue CPE – CPE readout, HTS (AID 540333). Particulars: Dengue virus CPE inhibition in host cells, at 20 µM; stronger effect = higher value.
For `Cc1cc(C)cc(NC(=O)CSc2nc3c(oc4ccccc43)c(=O)n2-c2ccccc2)c1`, the CPE inhibition is 0.68%. Then `C=CCNC(=O)c1c(CSc2ccc(Cl)cc2)noc1C(=O)NCCC`, with 0.85%; and `CCc1nc2c(c(=O)c3ccccc3n2C)c(=O)n1C1CCCCCC1`, with 13.5% (active); and `Cc1ccc(NC(=O)c2cc(S(=O)(=O)NCCc3ccccc3)ccc2F)cc1Cl`, with 2.79%. With `O=C(O)c1cccc(-c2nc3ccccc3[nH]2)c1` the figure was 0.345%; with `CCSc1ccc([C@@H]2[C@@H]3C(=O)N(C)C(=O)[C@@H]3[C@]3(C(=O)OC)CCCCN23)cc1`, “inactive”; with `C[C@]1(C(=O)NCCc2c[nH]c3ccccc23)C=C[C@@H](Cc2ccccc2)N1C(=O)c1ccccc1`, 19.4% (active). As to `O=C(CCCC(=O)N1CCN(c2ccc([N+](=O)[O-])cc2)CC1)c1ccccc1`, the CPE inhibition was 0.355%. As to `O=C1C=C(c2ccccc2)C[C@@H](c2ccc3c(c2)OCO3)C1`, the CPE inhibition is 0.36%. With `Cc1cc(C)cc(NC(=O)C(c2ccccc2)N2CCCC2)c1` (stereo unspecified), the CPE inhibition is 0.92%. In the case of `CCC(=O)N1N=C(c2ccc(C)o2)CC1c1ccc(Br)cc1` (stereo unspecified), the CPE inhibition result was “inactive”.

On to `O=C1c2ccccc2NC(c2ccc(-c3cccc([N+](=O)[O-])c3)o2)N1O` (stereo unspecified), for which the CPE inhibition is 0.135%.

As for `COc1ccccc1NC(=O)C1=C(C)NC2=C(C(=O)CC(c3ccc(OC)c(OC)c3)C2)C1c1coc2ccccc2c1=O` (stereo unspecified), the CPE inhibition was 5.03%. Turning to `CCOC(=O)c1c(NC(=O)COC(=O)c2ccccn2)sc2c1CCC2`, the CPE inhibition entry is “inactive”. Then `Cc1ccc(S(=O)(=O)Nc2cccc3c2CCCC3)cc1`, with 0.255%.

Turning to `COc1cccc(-c2ncc3ccccc3c2COC(=O)c2ccc(C(F)(F)F)cc2)c1`, the CPE inhibition is 0.77%.

`COc1ccc(NS(=O)(=O)c2ccc3nc(COc4ccc(Cl)c(C)c4)[nH]c3c2)cc1`: the CPE inhibition was 1.16%. Consider `CC(C)(Oc1ccc(Cl)cc1)C(=O)N(Cc1ccccc1)c1ccccn1`, for which the CPE inhibition is 11% (active). For `CSc1sc(C)cc1/C=N/O`, the CPE inhibition result is “inactive”. Consider `Cc1cc(C(=O)COc2ccc(C#N)cc2)c(C)n1-c1ccc2c(c1)OCO2`, for which the CPE inhibition is 9.11%. In the case of `CC(C)(C)c1ccc(-c2ccc3c(c2)S(=O)(=O)c2ccccc2C3=O)cc1`, the CPE inhibition is 2.16%. On to `CN(/N=C/c1cc([N+](=O)[O-])ccc1O)c1ccccc1`, for which the CPE inhibition is 1.04%. On to `COc1cc(/C(C)=N/NC(=S)NC(C)C)cc(OC)c1OC`, for which the CPE inhibition entry is “inactive”. Then `CCCc1nnc(NC(=O)CCC(=O)N2CCN(C3c4ccccc4-c4ccccc43)CC2)s1`, with “inactive”.

`COc1cccc(NC(=O)CN(C)C(=O)COc2ccc3ccccc3c2)c1`: the CPE inhibition was 0.135%. With `CCOC(=O)[C@H]1[C@H]2COc3ccc(OC)cc3[C@@H]2N2C(=O)c3ccc(F)cc3NC(=O)[C@@]12C` the entry was “inactive”.

Turning to `O=C(Nc1cc(S(=O)(=O)N2CCCC2)ccc1OCC(F)(F)F)c1ccc(F)cc1`, the CPE inhibition result is “inactive”. With `S=C(Nc1ccccc1Cl)N1CCCCC1` the entry was “inactive”. Regarding `CCCCn1c(O)c(N=NC(=O)c2ccco2)c2ccccc21`, the CPE inhibition entry is “inactive”.

For `CCCNC(=O)Cn1nc([N+](=O)[O-])c([N+](=O)[O-])c1C`, the CPE inhibition entry is “inactive”. For `O=C(CCc1ccccc1)NCCSCc1c(F)cccc1Cl`, the CPE inhibition entry was “inactive”. Turning to `CCOCC(O)CNc1ccccc1` (stereo unspecified), the CPE inhibition result is “inactive”. Turning to `Cc1ccc(C)c(N(CC(=O)Nc2ccccc2C(=O)NCc2ccco2)S(=O)(=O)c2ccccc2)c1`, the CPE inhibition is 0.06%.

On to `CCCCCC(=O)Nc1ccccc1N1CCOCC1`, for which the CPE inhibition was 0.445%. For `CCN(Cc1ccccc1)c1ccc(/C=N/NS(=O)(=O)c2ccc(C)c([N+](=O)[O-])c2)cc1`, the CPE inhibition was 0.46%. Take `O=c1c2ccccc2cnn1Cc1n[nH]c(=S)n1-c1ccccc1`: the CPE inhibition is 0.01%. Turning to `CCC(=O)NC(NC(=S)Nc1ccccc1Br)C(Cl)(Cl)Cl` (stereo unspecified), the CPE inhibition is 0.015%. Then `Cc1ccc(S(=O)(=O)N(CC(=O)Nc2ccccc2-c2ccccc2)c2ccc(C)cc2C)cc1`, with 10.8%; and `O=C(NC(=S)Nc1nc2c(s1)CCCC2)c1ccccc1`, with 0.705%. Consider `COc1cccc(NC(=S)NCCN2CCOCC2)c1`, for which the CPE inhibition entry is “inactive”. With `O=C(O)CCCCCn1c(O)c(C=C2N=c3ccccc3=N2)sc1=S` the figure was 11.8% (active). `O=C(NC(=S)NC1CCSC1=O)c1cccs1` (stereo unspecified): the CPE inhibition was 12.2% (active). As for `COc1cccc(NC(=S)N2CCc3cc(OC)c(OC)cc3C2COc2ccc3c(C)cc(=O)oc3c2)c1` (stereo unspecified), the CPE inhibition is 0.46%. With `C=CCN1C(=O)S/C(=C/c2ccc(Sc3nc4ccccc4[nH]3)o2)C1=O`, the CPE inhibition is 12.1% (active).

In the case of `CC(C)(C)c1ccc(OCC(=O)N/N=C/c2ccc(N3CCOCC3)cc2)cc1`, the CPE inhibition was 1.86%. In the case of `CC(=O)c1c(C)[nH]c(C(=O)Nc2nc(-c3ccccc3)c(C)s2)c1C`, the CPE inhibition was 0.6%. With `O=C1CCCc2[nH]c3cccc(/C(=C/c4ccccc4)c4ccccc4)c3c21` the figure was 22.5% (active); with `COc1ccc(NC(=S)N2CCN(C(c3ccccc3)c3ccccc3)CC2)cc1OC`, 2.59%; with `CCn1c(SCC(=O)Nc2ncc(C(F)(F)F)cc2Cl)nnc1-c1cccc(C)c1`, 0.415%. As to `NS(=O)(=O)c1ccc(NC(=O)COC(=O)C2(c3ccc(F)cc3)CCCC2)cc1`, the CPE inhibition is 0.475%. Then `O=C(CSc1nc2ccccc2s1)Nc1ccc(Cl)c(S(=O)(=O)N2CCOCC2)c1`, with 0.03%. With `Cc1cccn2c(=O)c(/C=C(\C#N)C(=O)NCc3ccco3)c(N3CCCC(C)C3)nc12` (stereo unspecified) the figure was 11.3% (active); with `CCOc1ccc(C(=O)Nc2ccc(-c3nc4ccccc4[nH]3)cc2)cc1[N+](=O)[O-]`, 8.47% (active); with `CCCCC(=O)Nc1cccc(NC(=S)NC(=O)Cc2ccccc2)c1`, 0.515%.

In the case of `CCN(C(=O)COC(=O)/C=C/c1ccc(O)c(OC)c1)C1CCS(=O)(=O)C1` (stereo unspecified), the CPE inhibition is 0.935%.

As to `CCOC(=O)c1cc(-c2ccccc2)sc1NC(=O)C(C)Sc1nnc(N)s1` (stereo unspecified), the CPE inhibition is 19% (active).
